± gives the standard deviation. Bounds are passed on as bounds.

This assay relates to EfPiwi piRISC loaded with piRNA #1 (26 nt). Put plainly: pre-steady-state target cleavage rate (min^-1); auxiliary factor: 500 nM Ephydatia muelleri Gtsf1; guide: piRNA #1 5'p-UGAGGUAGUAGGUUGUAUAGUAUCCA; MIWI and MILI are mouse PIWI proteins and EfPiwi is from a freshwater sponge; tags in brackets are library labels; higher = faster piRNA-guided slicing of the target. The protocol: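 Cleave-'n-Seq: a library of target RNAs (target site in constant flanks) at […] was incubated with 1 nM active freshwater sponge Ephydatia fluviatilis Piwi piRISC (synthetic 5'-monophosphorylated piRNA guide) with or without 500 nM EmGtsf1 at 33 °C for 1 min to 16 h. Uncleaved targets were sequenced and the pooled three trials fitted to a burst-and-steady-state model to give the pre-steady-state cleavage rate (min^-1). Sequence is the target site only. Fits with R² ≤ 0 are excluded.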
In the case of GGAGACGAUACUUUACAACGUACUACCUCA, the “pre-steady-state target cleavage rate” value came to 0.00234 ± 0.0017. The figure for GGAGUGGUUACUAUACAACCUACAACCUCA is 0.00227 ± 0.0015; for GGAGACCAUUCUAUACAACCUACAACCUCA it is 0.00312 ± 0.0031. With GGAGAGGAUACUAUACAACCUAGAUCCUCA, the “pre-steady-state target cleavage rate” value stood at 0.00241 ± 0.0021. In the case of GGAGACCUAUGUAUACAACCUACUGACCUCA, the “pre-steady-state target cleavage rate” value is under 0.0001.

In the case of GGAGACGAUACUAUACAACCUACUACUCUCA, the “pre-steady-state target cleavage rate” value amounted to 0.00563 ± 0.0022. Turning to GGAGUGGAUACUAUACAACCUACGUACCUCA, the “pre-steady-state target cleavage rate” value came out at 0.00401 ± 0.0015.

For GGAGUGGAUAGCUAUACAACCUACUACCUCA, the “pre-steady-state target cleavage rate” value came to 0.00584 ± 0.0033. As for GGAGACGAUUCAAUACAACCUACUACCUCA, the “pre-steady-state target cleavage rate” value worked out at 0.0447 ± 0.018. The figure for GGAGAGGAUACUAUACAACCUCUACCUCA is 0.00619 ± 0.0034; for GGAGACCAUACUAUACAACCAACUACCUGA it is 0.00258 ± 0.0022; for GGAGAGGUUACUAUACAACCUACUACGUCA it is 0.00435 ± 0.0016. The figure for GGAGACCUUACUAUACAACCUACUACCAUCA is 0.00369 ± 0.0024; for GGAGAGGAUACUAUACAACCUUCUUCCUCA it is 0.00382 ± 0.0025; for GGAGACCAUUCUAAACAACCUACUACCUCA it is 0.00894 ± 0.0049. The figure for GGAGUGGAUACUAUACAACCAAGUACCUCA is 0.00281 ± 0.0018; for GGAGUGGAUACUAUACAACCUACUACGACA it is 0.00539 ± 0.0025.

For the sequence GGAGACCUAACAAUACAACCUACUACCUCA, the “pre-steady-state target cleavage rate” value was found to be 0.00868 ± 0.0037. The figure for GGAGACGAUACUAUACAACACUACUACCUCA is 0.00912 ± 0.0032. The figure for GGAGACCUUACUAUACAACCUCCUACCUCA is 0.00545 ± 0.003. The figure for GGAGACCAUACUAUACUACCUACUACCUCA is 0.00859 ± 0.0036; for GGAGAGGAUACUAUACAACCUACUACAUCA it is 0.00573 ± 0.0027; for GGAGUCGAUACUAUACAACCUACUACCUGA it is 0.00547 ± 0.0021. On to “GGAGACCUUACUAUACAACCUACUACCUCU [g2:g22:cont:t1U]”, for which the “pre-steady-state target cleavage rate” value turned out to be 1.04 ± 0.39. The figure for GGAGAGGAUACUAUAGAACCUACUACGUCA is 0.00228 ± 0.0021. For GGAGACGAUAGUAUACAACCUACUACCUCA, the “pre-steady-state target cleavage rate” value is 0.00758 ± 0.0036. The figure for GGAGAGGUUACUAUUCAACCUACUACCUCA is 0.00359 ± 0.0029; for GGAGAGGAUACUAUACAACCUUCUACCUCA it is 0.00778 ± 0.0039; for GGAGUGGAUACUAUUCAACCUACUACCUCA it is 0.0119 ± 0.0052. The figure for GGAGACCUUACUUUACAACCUAGUACCUCA is 0.00395 ± 0.0033. The figure for GGAGUGGAUACUAUACAACCUAGCUACCUCA is 0.003 ± 0.0015. As to GGAGUGGAUACUAUACAACGUAGUACCUCA, the “pre-steady-state target cleavage rate” value worked out at 0.00292 ± 0.0011. The figure for GGAGUGGAUACUAUACAACCUACAUCCUCA is 0.00282 ± 0.0012; for GGAGAGGAUACUAUACAAUCCUACUACCUCA it is 0.00878 ± 0.0059; for GGAGUGGAUACAAUACAACCUACUACCACA it is 0.00323 ± 0.0018. Regarding GGAGACCUUACUAUACAACCUACUACGAGA, the “pre-steady-state target cleavage rate” value was 0.00452 ± 0.0025.

For the sequence GGAGACCAUACUAUACAAACUACUACCUCA, the “pre-steady-state target cleavage rate” value was determined as 0.00853 ± 0.0037.

Turning to GGAGAGGAUACUAUACAACCUACUACGUGA, the “pre-steady-state target cleavage rate” value turned out to be 0.00416 ± 0.0019. The figure for GGAGUGGAUACUAUACAACCUUGAACCUCA is 0.00462 ± 0.0029; for GGAGACCAUUACUAUACAACCUACUACCUCA it is 0.148 ± 0.044.

Values taken from the supplement of paper PMC10338343.
